Screening data (PubChem BioAssay)
In the library only some 2.1% were active in any assay of this set; here they are far more common.
EWS-Fli block – EWS/Fli-driven NR0B1 reporter inhibitors, primary screen, A673 cells, NR0B1 luciferase, luminescence, MLPCN library. AID 651661, 2012. actives 0.67% (n = 350,000). inhibition, % at 12.6 µM. viability-normalised;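 active = mean inhibition of at least 50% after viability correction, with every replicate also passing that limit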;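 note: firefly luciferase signal divided by Alamar Blue viability fluorescence both relative to DMSO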
PAX8 inh HTS – inhibitors of PAX8-driven TPO luciferase reporter, primary screen, RMG-I cells, single concentration; SteadyGlo, 24 h; inhibition, % at 12.6 µM; actives 1.2% (n = 360,000); AID 652154, 2013;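 active = mean replicate inhibition at least 60% with every replicate also reaching 60%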;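 note: luciferase light reporting Pax8 driven TPO promoter activity; plate controls were median of neutral control wells for no effect and mitoxantrone controls for full effect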
HIF-2a inh – HIF-2a reporter inhibitors, primary screen, luminescence, 786-0 RCC cells; 786-0 RCC cells HIF-2a reporter, luciferase luminescence, overnight; actives 0.72% (n = 360,000); inhibition, % at 18.8 µM;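 active = inhibition of the luminescence signal of 40% or more relative to plate controls, in a single-dose primary screen at 18.75 µM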
KKLEB cytotox – cytotoxicity in KKLEB CF airway cells, primary screen, cytotoxicity control for CF NF-kB inhibitor project, cell-based, uHTS, fluorescence assay plates | KKLEB CF airway cells viability, ATPlite luminescence, overnight; active compounds read low; cells stimulated with P. aeruginosa culture filtrate | activity change (cytotoxicity), % at 5 µM | actives 0.36% (n = 360,000);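 active = corrected activity change at or below -50% at 5 µM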
CF NFkB inh – inhibitors of PAF-induced NF-kB signaling, primary screen, cell-based, GFP fluorescence, uHTS | actives 0.86% (n = 360,000) | AID 588850, 2011 | inhibition, % at 5 µM | KKLEB NF-kB-GFP reporter, GFP fluorescence overnight;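 active = at least 50% inhibition at 5 µM, scaled per plate between neutral and stimulator controls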;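 note: PAF is a Pseudomonas aeruginosa culture filtrate used as stimulus; plate controls were PAF-stimulated DMSO wells for no effect and unstimulated DMSO wells for full effect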
* = called active by the depositor.

`CCn1nnc(NC(=O)c2ccc([N+](=O)[O-])o2)n1` gave EWS-Fli block 8, PAX8 inh HTS 34, HIF-2a inh -29, KKLEB cytotox 0 and CF NFkB inh 68*.
`C=CC[C@@H](CC(=O)N(CCO)Cc1ccccc1)C(=O)N[C@H](COC(=O)[C@@H](CC=C)Cc1ccc(F)cc1)Cc1c[nH]c2ccccc12` gave EWS-Fli block 3, PAX8 inh HTS 37, HIF-2a inh -15, KKLEB cytotox -25 and CF NFkB inh 19.
For COc1ccc(Cn2cc(CN3CC(N4CCCCC4)CS3(=O)=O)nn2)cc1 (stereo unspecified) the results were EWS-Fli block -3, PAX8 inh HTS -25 and HIF-2a inh -1.
`NC(=O)NC(=O)COC(=O)/C=C/c1cccc(Br)c1` gave EWS-Fli block -24, PAX8 inh HTS 4, HIF-2a inh 6, KKLEB cytotox 11 and CF NFkB inh -11.
Screening C#CC[N+](C)(C)CCCCCCCCCCCC returned EWS-Fli block -2, PAX8 inh HTS 87*, HIF-2a inh 39, KKLEB cytotox -43 and CF NFkB inh 46.
Screening CC[N+]1=C(C)C(C)(C)c2cc(C)ccc21 returned EWS-Fli block 28, PAX8 inh HTS 96*, HIF-2a inh -3, KKLEB cytotox 2 and CF NFkB inh -6.
For COc1ccc(S(=O)(=O)Nc2ccc3c(c2)C(=O)N([C@H](C)CO)C[C@@H](C)[C@H](CN(C)C(=O)Nc2ccc(C(F)(F)F)cc2)OCCCC[C@H](C)O3)cc1 the results were EWS-Fli block 19 and PAX8 inh HTS 77*.
`CC1(C)N=C(N)N=C(N)N1c1ccc(OCC(=O)Nc2ccccc2)c(Cl)c1` gave EWS-Fli block inconclusive, PAX8 inh HTS 54, HIF-2a inh 31, KKLEB cytotox 5 and CF NFkB inh -45.
For COc1ccccc1S(=O)(=O)N(C)C[C@@H]1Oc2cc(C#CCC(C)C)ccc2S(=O)(=O)N([C@@H](C)CO)C[C@H]1C the results were EWS-Fli block 15.
For C[C@@H](NC(=O)C[C@H]1CC[C@@H]2[C@H](COC[C@@H](O)CN2Cc2cc(F)ccc2F)O1)c1ccccc1 the results were EWS-Fli block -4 and PAX8 inh HTS 13.
`C#CC[N+](C)(C)CCCCCCCC` gave EWS-Fli block 7, PAX8 inh HTS 1, HIF-2a inh 10, KKLEB cytotox -16 and CF NFkB inh 37.
For C[C@H](CO)N1C[C@H](C)[C@H](CN(C)C(=O)NC2CCCCC2)OCCCC[C@H](C)Oc2ccc(NC(=O)Nc3ccc(F)cc3)cc2C1=O the results were EWS-Fli block -1 and PAX8 inh HTS 65*.
CC(=O)Nc1ccc(/C=C/c2nc3ccccc3o2)cc1 was read as EWS-Fli block -17, PAX8 inh HTS -116, HIF-2a inh -217, KKLEB cytotox 8 and CF NFkB inh -22.
Screening C#CCN(C[C@@H]1[C@@H](OC(=O)NCc2ccco2)[C@@H](OC(=O)NCc2ccco2)Cn2c(=O)n(CCCCCC)c(=O)n21)S(=O)(=O)c1ccc(C)cc1 returned EWS-Fli block 0, PAX8 inh HTS 34, HIF-2a inh -1, KKLEB cytotox 7 and CF NFkB inh 28.
Screening CC(C)c1ccc(C2C3=C(COC3=O)Nc3cc4c(cc32)OCO4)cc1 (stereo unspecified) returned EWS-Fli block 43, PAX8 inh HTS 79*, HIF-2a inh 26, KKLEB cytotox -14 and CF NFkB inh 46.
Screening O=C(c1cc(-c2ccc(Cl)cc2Cl)on1)N1CCCCCC1 returned EWS-Fli block -5, PAX8 inh HTS -160, HIF-2a inh -177, KKLEB cytotox -9 and CF NFkB inh 3.
Screening CCN(CC)S(=O)(=O)c1ccc(N/N=C/c2cc(OC)ccc2O)nc1 returned EWS-Fli block 8, PAX8 inh HTS 68*, HIF-2a inh 24, KKLEB cytotox -12 and CF NFkB inh 12.
For CN1C(=O)c2cc(NC(=O)c3ccc(F)cc3)ccc2OC[C@H]2O[C@H](CC(=O)NCC3CCCCC3)CC[C@H]21 the results were EWS-Fli block 20 and PAX8 inh HTS 18.
For C[C@@H]1CCCCO[C@H](CN(C)S(=O)(=O)c2ccc(Cl)cc2)[C@@H](C)CN([C@@H](C)CO)C(=O)c2cc(NC(=O)CCC(F)(F)F)ccc2O1 the results were EWS-Fli block 0 and PAX8 inh HTS 93*.
For CS(=O)(=O)c1ccc(C(=O)OCC(=O)NC(=O)C2COc3ccccc3O2)cc1[N+](=O)[O-] (stereo unspecified) the results were EWS-Fli block 5, PAX8 inh HTS 14, HIF-2a inh 1, KKLEB cytotox 24 and CF NFkB inh 8.
`CCOc1cccc(C(=O)Nc2cccc(-c3nnc(-c4ccc(C)cc4)o3)c2)c1` gave HIF-2a inh 1, KKLEB cytotox -68* and CF NFkB inh 57*.
For COc1ccc2[nH]c(C(=O)N/N=C/c3ccc(O)cc3O)cc2c1 the results were EWS-Fli block 15, PAX8 inh HTS 85*, HIF-2a inh -6, KKLEB cytotox 4 and CF NFkB inh 24.
O=C(C[C@H]1C[C@@H]2c3cc(NC(=O)CC4CC4)ccc3O[C@@H]2[C@@H](CO)O1)NCCN1CCCCC1 was read as EWS-Fli block -12 and PAX8 inh HTS -8.
Screening CCOC(=O)c1ccc(NC(=O)c2nc[nH]c2C(=O)NCCNC(=O)c2[nH]cnc2C(=O)Nc2ccc(C(=O)OCC)cc2)cc1 returned EWS-Fli block 60*, PAX8 inh HTS -13, HIF-2a inh -14, KKLEB cytotox -50* and CF NFkB inh 76*.
COc1ccc(-c2csc(/C(C#N)=C/Nc3ccc4c(c3)OCCO4)n2)cc1 was read as EWS-Fli block 11, PAX8 inh HTS -4, HIF-2a inh 3, KKLEB cytotox -64* and CF NFkB inh 62*.
For CSc1cc(-c2ccc(Cl)cc2)n(Cc2ccccc2)c(=O)c1C#N the results were HIF-2a inh 11, KKLEB cytotox -54* and CF NFkB inh 70*.
`COc1cccc(C(=O)NC(=S)N2CCN(c3ccc(C(F)(F)F)cc3[N+](=O)[O-])CC2)c1` gave EWS-Fli block 64*, PAX8 inh HTS 1, HIF-2a inh 10, KKLEB cytotox -15 and CF NFkB inh 0.
For CC(=O)N[C@H]1CC[C@H](CCNC(=O)Nc2ccc(C(F)(F)F)cc2)O[C@H]1CO the results were EWS-Fli block -1 and PAX8 inh HTS 9.
`C[C@H](CO)N1C[C@H](C)[C@@H](CN(C)C(=O)Nc2ccc(F)cc2)Oc2ccc(NS(=O)(=O)c3cn(C)cn3)cc2CC1=O` gave EWS-Fli block -7.
CCCc1cn(CC[C@@H]2CC[C@@H](NC(=O)CCN3CCCCC3)[C@@H](CO)O2)nn1 was read as EWS-Fli block -1 and PAX8 inh HTS 2.
`Cc1cccc(S(=O)(=O)N2CC[C@@H]3[C@@H](CO)Nc4ccc(-c5ccccc5F)cc4[C@@H]32)c1` gave EWS-Fli block 1 and PAX8 inh HTS 7.
For COc1cc(OC)cc(-c2cc3nc(C)c(CCC(=O)NC(C)CCc4ccco4)c(C)n3n2)c1 (stereo unspecified) the results were PAX8 inh HTS -5, HIF-2a inh 39, KKLEB cytotox -6 and CF NFkB inh -8.
